Experiments:
Assay in all cases: log2 ratio of Biotin-Ahx-Ub-VS probe labelling (fragment/DMSO); higher = less target engagement (more negative = stronger competition), active = hit call of the paper (q ≤ 0.05, log2 ratio ≤ -1)
Conditions in all cases: compound concentration: 200 uM; treatment time: 3 h
USP34 = USP34 (UniProt Q70CQ2)
How it was run: (§1)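 HEK293T lysate (495 µg per sample, in Tris/CHAPS/IGEPAL buffer with protease inhibitors) was treated in triplicate with fragment at 200 µM or with DMSO for 3 h. It was then treated with Biotin-Ahx-Ub-VS (0.5 µM final) for 1 h. Labelled DUBs were NeutrAvidin-enriched, digested with LysC and trypsin, and run by diaPASEF LC-MS/MS. Spectronaut label-free quantities were global-median-normalised. Values are average log2 ratios fragment/DMSO by unpaired t-test, using proteins with ≥2 unique peptides.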

USP36 = biological target: T1, USP36 (UniProt Q9P275)
T1 sequence (whole entry): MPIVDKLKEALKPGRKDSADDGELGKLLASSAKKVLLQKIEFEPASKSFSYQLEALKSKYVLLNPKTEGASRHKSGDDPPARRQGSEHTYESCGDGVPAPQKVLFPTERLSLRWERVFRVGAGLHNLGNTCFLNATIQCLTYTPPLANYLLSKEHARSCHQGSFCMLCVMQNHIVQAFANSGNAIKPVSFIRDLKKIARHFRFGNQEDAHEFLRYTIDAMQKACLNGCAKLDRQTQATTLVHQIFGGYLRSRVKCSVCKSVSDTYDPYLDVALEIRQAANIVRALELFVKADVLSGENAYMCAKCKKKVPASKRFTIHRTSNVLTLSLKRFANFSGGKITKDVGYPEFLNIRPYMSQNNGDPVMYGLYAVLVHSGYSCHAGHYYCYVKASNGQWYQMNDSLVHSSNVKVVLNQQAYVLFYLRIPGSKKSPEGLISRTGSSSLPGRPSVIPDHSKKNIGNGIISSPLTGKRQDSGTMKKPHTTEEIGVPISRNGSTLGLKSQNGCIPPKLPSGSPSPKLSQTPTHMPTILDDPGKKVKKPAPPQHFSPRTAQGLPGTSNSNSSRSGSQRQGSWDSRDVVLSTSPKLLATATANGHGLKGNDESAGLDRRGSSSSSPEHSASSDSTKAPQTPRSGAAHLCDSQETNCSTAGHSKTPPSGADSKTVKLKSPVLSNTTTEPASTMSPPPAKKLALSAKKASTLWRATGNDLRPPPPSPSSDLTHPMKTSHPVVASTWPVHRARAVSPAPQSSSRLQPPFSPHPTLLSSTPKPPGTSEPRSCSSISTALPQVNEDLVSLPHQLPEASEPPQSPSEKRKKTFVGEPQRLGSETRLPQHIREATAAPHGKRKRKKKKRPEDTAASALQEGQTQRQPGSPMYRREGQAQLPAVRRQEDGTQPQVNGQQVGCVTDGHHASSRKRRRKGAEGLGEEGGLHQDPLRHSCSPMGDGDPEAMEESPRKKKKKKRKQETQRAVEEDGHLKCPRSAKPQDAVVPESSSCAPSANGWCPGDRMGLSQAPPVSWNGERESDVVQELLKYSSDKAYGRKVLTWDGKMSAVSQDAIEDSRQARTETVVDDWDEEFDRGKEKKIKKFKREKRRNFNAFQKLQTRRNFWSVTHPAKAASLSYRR
How it was run: as §1

USP38 = biological target: T2, USP38 (UniProt Q8NB14)
T2 sequence (whole entry): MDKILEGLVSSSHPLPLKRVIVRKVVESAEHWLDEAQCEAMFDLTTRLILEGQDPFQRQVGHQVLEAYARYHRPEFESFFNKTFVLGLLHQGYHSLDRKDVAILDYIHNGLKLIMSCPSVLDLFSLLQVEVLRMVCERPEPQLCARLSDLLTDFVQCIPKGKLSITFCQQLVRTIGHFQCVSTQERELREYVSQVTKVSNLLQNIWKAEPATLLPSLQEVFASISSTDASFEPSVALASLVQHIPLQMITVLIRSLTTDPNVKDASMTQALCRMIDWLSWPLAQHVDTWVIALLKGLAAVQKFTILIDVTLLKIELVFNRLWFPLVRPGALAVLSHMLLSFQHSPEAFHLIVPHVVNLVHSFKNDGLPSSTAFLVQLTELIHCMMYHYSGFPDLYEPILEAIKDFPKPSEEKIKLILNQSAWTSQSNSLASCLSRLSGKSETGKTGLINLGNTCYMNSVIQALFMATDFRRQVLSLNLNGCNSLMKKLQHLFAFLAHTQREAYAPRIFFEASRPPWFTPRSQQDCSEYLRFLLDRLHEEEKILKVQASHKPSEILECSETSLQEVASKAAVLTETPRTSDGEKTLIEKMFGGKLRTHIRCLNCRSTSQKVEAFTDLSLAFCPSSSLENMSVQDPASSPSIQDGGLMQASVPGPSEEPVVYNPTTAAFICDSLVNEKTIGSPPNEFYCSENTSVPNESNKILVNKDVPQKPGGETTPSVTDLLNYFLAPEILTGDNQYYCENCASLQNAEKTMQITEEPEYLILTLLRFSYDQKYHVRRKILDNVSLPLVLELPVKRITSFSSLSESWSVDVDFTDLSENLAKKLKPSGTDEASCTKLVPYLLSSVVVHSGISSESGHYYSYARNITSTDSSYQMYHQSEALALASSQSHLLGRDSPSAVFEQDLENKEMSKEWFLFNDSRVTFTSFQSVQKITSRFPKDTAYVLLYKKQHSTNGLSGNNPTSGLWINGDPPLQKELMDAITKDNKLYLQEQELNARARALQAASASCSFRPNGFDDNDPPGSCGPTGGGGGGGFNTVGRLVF
How it was run: as §1

USP39 = biological target: T3, USP39 (UniProt Q53GS9)
T3 sequence (whole entry): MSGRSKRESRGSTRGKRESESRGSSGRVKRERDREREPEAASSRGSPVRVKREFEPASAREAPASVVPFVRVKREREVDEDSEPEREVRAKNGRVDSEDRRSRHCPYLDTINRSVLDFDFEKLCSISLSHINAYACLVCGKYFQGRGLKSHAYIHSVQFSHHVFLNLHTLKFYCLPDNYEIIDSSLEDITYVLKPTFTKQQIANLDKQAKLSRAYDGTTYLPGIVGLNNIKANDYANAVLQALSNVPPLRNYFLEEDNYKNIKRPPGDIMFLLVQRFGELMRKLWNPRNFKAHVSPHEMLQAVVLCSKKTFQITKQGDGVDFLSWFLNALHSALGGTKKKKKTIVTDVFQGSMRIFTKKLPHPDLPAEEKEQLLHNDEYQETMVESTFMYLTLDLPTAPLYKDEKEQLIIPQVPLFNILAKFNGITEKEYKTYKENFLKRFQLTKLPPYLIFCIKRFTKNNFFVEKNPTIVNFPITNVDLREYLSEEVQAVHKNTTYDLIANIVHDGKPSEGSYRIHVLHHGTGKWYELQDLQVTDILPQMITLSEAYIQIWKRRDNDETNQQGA
How it was run: as §1

USP4 = biological target: T4, USP4 (UniProt Q13107)
T4 sequence (whole entry): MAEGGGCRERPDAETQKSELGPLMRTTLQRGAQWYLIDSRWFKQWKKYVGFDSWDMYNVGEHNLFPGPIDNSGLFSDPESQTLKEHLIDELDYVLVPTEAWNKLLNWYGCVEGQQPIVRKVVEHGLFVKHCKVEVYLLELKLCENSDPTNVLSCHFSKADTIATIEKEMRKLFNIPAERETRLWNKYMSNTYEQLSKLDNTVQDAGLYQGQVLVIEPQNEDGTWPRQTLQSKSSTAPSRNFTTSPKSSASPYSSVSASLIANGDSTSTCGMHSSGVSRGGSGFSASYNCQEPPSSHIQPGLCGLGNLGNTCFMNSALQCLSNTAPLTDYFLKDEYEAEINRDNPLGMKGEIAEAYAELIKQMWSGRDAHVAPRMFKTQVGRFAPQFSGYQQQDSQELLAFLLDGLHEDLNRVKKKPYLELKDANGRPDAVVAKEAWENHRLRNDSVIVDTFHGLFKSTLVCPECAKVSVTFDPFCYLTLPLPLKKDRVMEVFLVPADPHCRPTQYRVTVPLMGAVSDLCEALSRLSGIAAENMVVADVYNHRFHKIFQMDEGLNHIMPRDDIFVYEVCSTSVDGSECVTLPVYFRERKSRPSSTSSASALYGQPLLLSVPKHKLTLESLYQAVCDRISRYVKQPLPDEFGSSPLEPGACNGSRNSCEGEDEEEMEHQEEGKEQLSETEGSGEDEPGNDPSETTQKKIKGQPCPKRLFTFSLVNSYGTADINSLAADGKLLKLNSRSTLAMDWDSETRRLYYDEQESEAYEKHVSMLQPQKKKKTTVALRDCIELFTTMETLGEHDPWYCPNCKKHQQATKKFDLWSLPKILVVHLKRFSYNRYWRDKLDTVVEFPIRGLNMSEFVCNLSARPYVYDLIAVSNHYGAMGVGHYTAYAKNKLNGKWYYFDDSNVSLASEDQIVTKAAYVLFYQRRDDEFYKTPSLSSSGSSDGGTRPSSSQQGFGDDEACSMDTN
How it was run: as §1

Measured: log2 ratio of Biotin-Ahx-Ub-VS probe labelling

Sequence of USP34 (Q70CQ2 whole entry, the tested form may be a part): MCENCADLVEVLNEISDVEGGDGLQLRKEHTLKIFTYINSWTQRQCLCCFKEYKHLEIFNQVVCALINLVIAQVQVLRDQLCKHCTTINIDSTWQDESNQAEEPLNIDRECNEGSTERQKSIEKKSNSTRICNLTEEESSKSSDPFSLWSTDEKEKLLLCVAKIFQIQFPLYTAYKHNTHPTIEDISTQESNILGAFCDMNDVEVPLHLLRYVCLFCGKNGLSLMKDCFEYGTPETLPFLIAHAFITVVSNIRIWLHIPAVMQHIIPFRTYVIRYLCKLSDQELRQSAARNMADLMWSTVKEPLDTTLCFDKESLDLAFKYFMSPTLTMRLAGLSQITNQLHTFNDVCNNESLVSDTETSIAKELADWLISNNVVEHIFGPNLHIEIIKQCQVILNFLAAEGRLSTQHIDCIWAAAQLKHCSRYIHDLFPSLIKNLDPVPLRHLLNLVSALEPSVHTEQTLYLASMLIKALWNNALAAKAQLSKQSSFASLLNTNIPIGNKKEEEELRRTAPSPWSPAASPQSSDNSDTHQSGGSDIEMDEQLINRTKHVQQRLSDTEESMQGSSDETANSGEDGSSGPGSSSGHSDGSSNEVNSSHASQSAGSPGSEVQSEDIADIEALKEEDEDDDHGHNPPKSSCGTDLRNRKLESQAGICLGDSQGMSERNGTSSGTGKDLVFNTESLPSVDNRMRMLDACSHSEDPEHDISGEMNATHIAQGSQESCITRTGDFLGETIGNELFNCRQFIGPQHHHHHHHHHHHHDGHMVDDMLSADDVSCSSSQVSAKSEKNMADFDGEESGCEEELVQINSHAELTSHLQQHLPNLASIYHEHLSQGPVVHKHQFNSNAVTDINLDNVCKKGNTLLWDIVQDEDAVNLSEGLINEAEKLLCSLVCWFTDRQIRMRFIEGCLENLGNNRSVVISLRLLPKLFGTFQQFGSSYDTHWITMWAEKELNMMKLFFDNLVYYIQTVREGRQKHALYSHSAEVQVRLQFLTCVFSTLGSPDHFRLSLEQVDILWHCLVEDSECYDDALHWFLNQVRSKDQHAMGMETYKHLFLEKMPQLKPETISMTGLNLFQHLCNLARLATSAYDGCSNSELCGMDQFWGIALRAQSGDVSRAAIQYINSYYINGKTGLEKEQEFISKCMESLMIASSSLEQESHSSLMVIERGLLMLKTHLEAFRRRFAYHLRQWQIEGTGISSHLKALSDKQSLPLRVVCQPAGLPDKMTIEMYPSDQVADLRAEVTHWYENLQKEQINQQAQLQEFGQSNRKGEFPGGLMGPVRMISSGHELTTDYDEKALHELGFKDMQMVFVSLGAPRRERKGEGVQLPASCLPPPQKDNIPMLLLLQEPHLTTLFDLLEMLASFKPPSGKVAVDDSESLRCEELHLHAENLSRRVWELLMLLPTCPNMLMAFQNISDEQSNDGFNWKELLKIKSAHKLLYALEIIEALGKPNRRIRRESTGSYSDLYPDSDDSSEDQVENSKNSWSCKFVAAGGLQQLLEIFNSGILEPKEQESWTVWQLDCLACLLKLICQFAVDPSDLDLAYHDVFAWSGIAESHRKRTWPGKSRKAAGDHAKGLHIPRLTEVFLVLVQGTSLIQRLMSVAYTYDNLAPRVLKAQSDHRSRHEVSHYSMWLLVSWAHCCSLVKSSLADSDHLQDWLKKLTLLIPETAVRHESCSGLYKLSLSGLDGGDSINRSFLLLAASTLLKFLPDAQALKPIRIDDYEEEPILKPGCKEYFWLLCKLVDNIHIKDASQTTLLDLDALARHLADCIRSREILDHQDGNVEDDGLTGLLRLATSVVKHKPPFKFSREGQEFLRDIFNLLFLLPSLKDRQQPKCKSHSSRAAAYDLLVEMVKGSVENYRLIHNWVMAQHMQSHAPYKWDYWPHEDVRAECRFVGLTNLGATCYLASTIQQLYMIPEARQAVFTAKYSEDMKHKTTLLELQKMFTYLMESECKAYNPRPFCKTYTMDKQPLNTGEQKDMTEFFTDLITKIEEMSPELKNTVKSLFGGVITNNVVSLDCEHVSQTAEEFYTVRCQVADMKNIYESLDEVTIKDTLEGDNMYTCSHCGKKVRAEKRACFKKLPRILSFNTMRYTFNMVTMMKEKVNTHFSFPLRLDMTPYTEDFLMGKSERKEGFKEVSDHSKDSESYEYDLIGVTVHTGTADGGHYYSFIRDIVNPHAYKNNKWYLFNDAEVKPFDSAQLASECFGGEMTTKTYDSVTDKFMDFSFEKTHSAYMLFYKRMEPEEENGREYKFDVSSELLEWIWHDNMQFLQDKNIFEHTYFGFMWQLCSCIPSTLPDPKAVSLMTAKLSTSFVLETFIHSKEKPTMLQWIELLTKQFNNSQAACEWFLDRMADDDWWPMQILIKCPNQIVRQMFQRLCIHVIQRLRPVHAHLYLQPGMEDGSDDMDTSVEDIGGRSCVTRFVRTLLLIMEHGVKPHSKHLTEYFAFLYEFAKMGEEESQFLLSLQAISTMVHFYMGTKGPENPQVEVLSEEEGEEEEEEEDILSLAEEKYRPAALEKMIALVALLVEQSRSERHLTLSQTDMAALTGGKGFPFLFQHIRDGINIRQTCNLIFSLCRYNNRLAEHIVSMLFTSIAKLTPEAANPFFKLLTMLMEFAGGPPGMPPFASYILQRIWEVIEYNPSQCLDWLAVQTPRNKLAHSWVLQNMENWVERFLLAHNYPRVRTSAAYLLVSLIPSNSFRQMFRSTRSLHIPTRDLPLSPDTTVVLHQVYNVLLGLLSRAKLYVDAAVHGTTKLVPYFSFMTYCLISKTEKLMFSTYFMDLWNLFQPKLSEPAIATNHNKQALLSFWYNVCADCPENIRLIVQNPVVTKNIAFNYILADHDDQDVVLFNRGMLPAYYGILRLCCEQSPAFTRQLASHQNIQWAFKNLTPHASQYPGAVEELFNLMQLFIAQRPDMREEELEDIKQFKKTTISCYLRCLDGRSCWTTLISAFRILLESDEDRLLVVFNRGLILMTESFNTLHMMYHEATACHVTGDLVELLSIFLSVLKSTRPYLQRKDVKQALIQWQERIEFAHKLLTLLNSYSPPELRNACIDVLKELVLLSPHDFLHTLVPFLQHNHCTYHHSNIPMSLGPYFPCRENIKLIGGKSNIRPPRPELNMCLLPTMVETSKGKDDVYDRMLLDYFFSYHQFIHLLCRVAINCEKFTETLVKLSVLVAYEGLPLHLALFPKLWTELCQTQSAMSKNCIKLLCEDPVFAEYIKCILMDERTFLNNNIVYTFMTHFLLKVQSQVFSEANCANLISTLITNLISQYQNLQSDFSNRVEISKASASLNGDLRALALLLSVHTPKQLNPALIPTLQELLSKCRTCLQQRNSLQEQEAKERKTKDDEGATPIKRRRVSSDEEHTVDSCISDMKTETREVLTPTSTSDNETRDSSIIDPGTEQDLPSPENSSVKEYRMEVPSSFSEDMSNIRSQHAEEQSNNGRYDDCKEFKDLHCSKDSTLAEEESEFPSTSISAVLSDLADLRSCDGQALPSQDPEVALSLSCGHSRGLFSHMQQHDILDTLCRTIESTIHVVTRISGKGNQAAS

CC(NC(=O)CCl)c1cccc2ccccc12 (stereo not given)
inactive: USP34 -0.0995 | USP36 -0.062 | USP38 0.0489 | USP39 0.171 | USP4 -0.154

From the supplement of paper PMC11732987, “Enantioselective OTUD7B fragment discovery through chemoproteomics screening and high-throughput optimisation” (Communications Chemistry, 2025)
